Test results from the supplement of paper PMC12340641.

biological target: IKZF1 (dCK*-IKZF1 fusion in HEK293FT) (UniProt Q13422); assay: inhibition of IKZF1 HTRF signal (DMSO = 0%, pomalidomide 10 uM = 100%); higher = lower IKZF1 protein level; details: compound concentration: 5 uM, overnight (~20 h)
Procedure, shortened: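 Values are percent inhibition of IKZF1 signal, normalised plate by plate against vehicle and a reference degrader. HEK293FT cells stably expressing an IKZF1 fusion were seeded at 2000 per well in 384-well plates and exposed to 5 μM compound in single wells overnight at 37 °C. After 30 min lysis at room temperature, lysates were incubated overnight with a commercial HTRF total-IKZF1 antibody kit, and the background-subtracted 665/620 nm time-resolved FRET ratio was read. On each plate, vehicle was set at 0% and the reference degrader at 100%.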

IKZF1 (dCK*-IKZF1 fusion in HEK293FT), sequence (Q13422 whole entry, looked up, the tested form may be a part): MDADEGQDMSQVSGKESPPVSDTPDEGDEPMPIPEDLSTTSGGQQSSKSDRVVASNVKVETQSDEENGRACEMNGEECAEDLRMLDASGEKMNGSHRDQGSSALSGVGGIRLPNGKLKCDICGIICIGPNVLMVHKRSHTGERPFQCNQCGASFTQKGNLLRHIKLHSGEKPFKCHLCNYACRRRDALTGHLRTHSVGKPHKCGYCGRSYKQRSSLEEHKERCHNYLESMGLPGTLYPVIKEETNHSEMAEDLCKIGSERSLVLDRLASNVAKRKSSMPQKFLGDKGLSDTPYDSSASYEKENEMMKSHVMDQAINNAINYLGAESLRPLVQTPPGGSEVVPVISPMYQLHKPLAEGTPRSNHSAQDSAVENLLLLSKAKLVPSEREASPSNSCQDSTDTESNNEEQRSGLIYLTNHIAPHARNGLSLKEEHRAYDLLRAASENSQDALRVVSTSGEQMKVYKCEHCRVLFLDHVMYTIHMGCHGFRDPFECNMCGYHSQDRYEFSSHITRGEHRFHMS

SMILES	inhibition of IKZF1 HTRF signal
COc1cc2cc(c1Cl)N(C)C(=O)C[C@H](OC(=O)C(C)C)[C@]1(C)O[C@H]1[C@H](C)[C@@H]1C[C@@](O)(NC(=O)O1)[C@H](OC)/C=C/C=C(\C)C2 [Ansamitocin P-3]	-18.7%
COc1ccc(C[C@H]2NC[C@H](O)[C@H]2OC(C)=O)cc1 [anisomycin]	63.3%
Clc1ccccc1C(c1ccccc1)(c1ccccc1)n1cccn1	-25.1%
C[C@H]1CCC/C=C/C2C[C@H](O)C[C@H]2[C@H](O)/C=C/C(=O)O1 (stereo not given in full) [brefeldin-a]	2.49%
N#Cc1nn(-c2c(Cl)cc(C(F)(F)F)cc2Cl)c(N)c1S(=O)C(F)(F)F (stereo not given)	-50.9%
c1ccc2c(c1)sc1ccccc12	-33.1%
CCCCCCC[n+]1ccc(-c2cc[n+](CCCCCCC)cc2)cc1	-27.9%
O=[N+]([O-])c1ccc(Cl)c([N+](=O)[O-])c1 [2,4-dinitrochlorobenzene]	7.2%
Clc1ccc(C(OCCN2CCCCC2)c2ccccc2)cc1 (stereo not given)	-26.4%
COC(=O)[C@@]12OC[C@]34[C@H]([C@@H](O)[C@@H]1O)[C@@]1(C)CC(=O)C(O)=C(C)[C@@H]1C[C@H]3OC(=O)[C@H](OC(=O)/C=C(\C)C(C)C)[C@@H]24 [Bruceantin]	43.7%
CC[C@@H](C(=O)O)C1CC[C@H](C)C([C@@H](C)[C@H](O)[C@H](C)C(=O)[C@H](CC)C2O[C@]3(C=C[C@@H](O)[C@]4(CC[C@@](C)(C5CC[C@](O)(CC)[C@H](C)O5)O4)O3)[C@H](C)C[C@@H]2C)O1 (stereo not given in full) [Salinomycin (Procoxacin)]	-5.47%
CCCCCCCCCCCCCCCC[n+]1ccccc1	-19.4%
C[C@]12CC[C@H](O)C[C@H]1CC[C@@H]1[C@@H]2CC[C@]2(C)[C@@H](C3=CC(=O)OC3)CC[C@]12O [digitoxigenin]	40.7%
O=C(CCCN1CCC2(CC1)C(=O)NCN2c1ccccc1)c1ccc(F)cc1 [spiperone]	-3.55%
C(=C\c1ccccc1)/CN1CCN(CCOC(c2ccccc2)c2ccccc2)CC1	-32.9%
Cc1cc(O)c2c(=O)c3c(O)cc(O)c4c5c(O)cc(O)c6c(=O)c7c(O)cc(C)c8c1c2c(c34)c(c78)c65 [Hypericin]	13.4%
CC(C)C[C@H](NC(=O)[C@@H](O)[C@H](N)Cc1ccccc1)C(=O)NCCOCCOCCOCC(=O)O[C@H]1CC[C@H]2[C@@H]3CC[C@H]4CC(=O)CC[C@]4(C)[C@H]3CC[C@]12C.O=C(O)C(F)(F)F [PROTAC AR Degrader-4 (TFA)]	16.9%
CCCCCCCCCCC(=O)O[C@H]1CC[C@H]2[C@@H]3CCC4=CC(=O)CC[C@]4(C)[C@H]3CC[C@]12C [Testosterone (undecanoate)]	-31.5%
COc1ccc2c(c1)/C(=C/c1cnc[nH]1)C(=O)N2	-35.9%
N#Cc1cn([C@@H]2O[C@H](CO)[C@@H](O)[C@H]2O)c2ncnc(N)c12 [toyocamycin]	44.4%
CC[C@@]1(O)C(=O)OCc2c1cc1n(c2=O)Cc2cc3ccccc3nc2-1 [camptothecin]	-10.9%
Oc1c(I)cc(I)cc1I	11%
O=c1c2ccccc2[se]n1-c1ccccc1	-37.8%
Cc1cc(C(C#N)c2ccc(Cl)cc2)c(Cl)cc1NC(=O)c1cc(I)cc(I)c1O (stereo not given)	-5.04%
O=c1n(Cl)c(=O)n(Cl)c(=O)n1Cl	-9.26%
O=C1/C(=C/c2ccccc2)C[C@@]2(O)C3Cc4ccc(O)c5c4[C@@]2(CCN3CC2CC2)[C@H]1O5	27.9%
C=C1[C@@H](C)[C@H]2[C@H](Cc3ccccc3)NC(=O)[C@]23OC(=O)/C=C/[C@H](O)CCC[C@@H](C)C/C=C/[C@H]3[C@@H]1O [Cytochalasin B]	32.2%
O=C1c2ccccc2C(=O)c2ccccc21 [anthraquinone]	-34.9%
C[C@H]1O[C@@H](O[C@H]2[C@@H](O)C[C@H](O[C@H]3[C@@H](O)C[C@H](O[C@H]4CC[C@@]5(C)[C@H](CC[C@@H]6[C@@H]5C[C@@H](O)[C@]5(C)C(c7coc(O)c7)CC[C@]65O)C4)O[C@@H]3C)O[C@@H]2C)C[C@H](O)[C@@H]1O (stereo not given in full) [Digoxin]	84.1%
O=[N+]([O-])/C=C/c1ccc2c(c1)OCO2	-44.2%
